NLRP3 yeast inh: NALP3 inflammasome inhibitors in reconstituted yeast, primary screen, luminescence, uHTS; actives 0.39% (n = 330,000); inhibition, % at 10 µM; Yeast reconstituted NLRP3/ASC/caspase-1, beta-gal luminescence, 24 h;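 active means inhibition of 50% or more; inactive means inhibition below 50%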;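 further: plate controls were induced DMSO wells for no effect and uninduced yeast grown without galactose for full effect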
NALP1 inh: NALP1 inflammasome inhibitors in reconstituted yeast, colorimetric, S. cerevisiae, triplicate retest | S. cerevisiae NALP1/ASC/caspase-1 growth, X-gal OD620, 72 h | inhibition, % at 10 µM | actives 0.61% (n = 280,000) | AID 2071, 2009; in the data active means inhibition mostly above about 24%, no sharp cut-off; inactive means mostly below about 32%
tim10-1 inh: growth inhibitors of tim10-1 mutant yeast, primary screen, luminescence, uHTS | actives 2.2% (n = 330,000) | S. cerevisiae tim10-1 ts strain growth, BacTiter-Glo, 24 h | inhibition, % at 20 µM;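 active means inhibition of at least 40%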;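 further: mutant grown at 25 °C; 0% = DMSO wells with yeast and 100% = wells holding no yeast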
TIM10 inh: growth inhibitors of isogenic TIM10 control yeast, primary screen, counter-screen for tim10-1 yeast inhibitor project, luminescence, uHTS. S. cerevisiae TIM10 strain growth, BacTiter-Glo luminescence, 24 h. inhibition, % at 10 µM. actives 1.4% (n = 330,000);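 active means inhibition of 40% or more at the single tested concentration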;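 further: wild-type TIM10 isogenic control strain grown at permissive 25 °C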
V-ATPase pHluor: regulators of yeast V-ATPase proton pumping, primary screen, pHLuorin cytosolic pH fluorescence | S. cerevisiae | response, % at 10 µM | actives 0.37% (n = 350,000) | AID 504577, 2011; in the data active means response mostly above about 7.3%, no sharp cut-off; inactive means mostly below about 5.4%; further: actives read high
tim23-1 inh: growth inhibitors of tim23-1 mutant yeast, primary screen, luminescence, uHTS. AID 463212, 2010. S. cerevisiae tim23-1 growth, BacTiter-Glo luminescence, 24 h. actives 1.3% (n = 330,000). inhibition, % at 20 µM;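 active means growth inhibition of the mutant yeast at or above 50%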;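 further: temperature-sensitive mutant grown at 25 °C; plate controls were DMSO-treated mutant yeast for no effect and medium wells lacking yeast for full effect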
tim10-1 confirm: growth inhibitors of tim10-1 mutant yeast, confirmation, single concentration, luminescence, S. cerevisiae | actives 56% (n = 7,400) | AID 463213, 2010 | shares compounds with tim10-1 inh | S. cerevisiae tim10-1 ts strain growth, BacTiter-Glo, 24 h | inhibition, % at 20 µM;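 active means inhibition of yeast growth at or above a set limit in either of two repeat tests at 20 µM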;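 further: tim10-1 mutant grown at permissive 25 °C to find synthetic lethal compounds; 0% = DMSO yeast wells and 100% = medium wells without yeast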
Numbers without * were called inactive; · = not tested or not shown. Only some compounds are listed: those with a hit (about 4.2% of all), similar ones and a draw of the others.

SMILES	NLRP3 yeast inh	NALP1 inh	tim10-1 inh	TIM10 inh	V-ATPase pHluor	tim23-1 inh	tim10-1 confirm
CCNC(=S)N/N=C/c1c(Cl)cccc1Cl	-7.6	-0.1	40.9*	21.2	-0.2	19.3	22.4
C=C1CCC[C@]2(C)C[C@H]3OC(=O)C(CNCC(C)C)[C@H]3CC12 (some centres undefined)	3.2	14.3	41.5*	3.1	3.0	30.8	36.0*
CCOC(=O)N1CCN(S(=O)(=O)c2c(C(=O)N3CCCCC3)c(C)n(C)c2C)CC1	19.2	-0.2	-0.7	0.5	-0.3	-3.2	·
Cc1ccc(S(=O)(=O)N(C)C)cc1NC(=O)COC(=O)c1sc2cc(Cl)ccc2c1Cl	17.2	·	19.5	-4.1	1.8	4.8	·
O=C(Nc1ncccn1)c1ccc([N+](=O)[O-])cc1[N+](=O)[O-]	27.7	·	-5.4	14.5	-4.1	4.7	·
O=C(/C=C/c1cccs1)c1cc(Cl)ccc1O	-22.8	6.8	34.8	39.9	-1.0	26.0	·
O=C(OCC(=O)N1CCCC1=O)C1COc2ccccc2O1 (centres undefined)	2.7	1.0	2.9	0.8	2.8	8.5	·
CC(=O)c1sc(NC(=O)c2c(F)cccc2F)nc1-c1ccccc1	18.3	-1.2	51.5*	27.4	-1.5	31.0	26.3
O=C(O)c1ccc(Nc2nc(-c3ccccc3)nc3ccccc23)cc1	1.2	9.9	52.6*	4.0	5.1	15.1	15.4
CCC(C)(C)c1ccc(Oc2cccc(C(=O)O)c2)cc1	14.7	10.1	96.9*	-1.8	1.9	22.1	21.4
CSc1ccc(S(=O)(=O)NCc2ccccc2Cl)cc1	0.3	6.1	52.4*	33.2	1.7	46.0	48.7*
CC(OC(=O)CNC(=O)C12CC3CC(CC(C3)C1)C2)C(=O)Nc1ccc(S(N)(=O)=O)cc1 (centres undefined)	-8.7	13.7	5.8	10.8	-1.3	29.4	·
O=C(NCc1ccc2c(c1)OCO2)C1CCN(c2nccc(C(F)(F)F)n2)CC1	7.5	-4.1	-5.6	1.8	1.5	8.3	·
COc1ccc2[nH]c(C(=O)N3CCN(c4ccccc4F)CC3)c(C)c2c1	21.9	12.0	47.2*	19.2	2.7	44.7	32.9*
O=C(Nc1ccccc1F)Nc1ccccc1OC(F)F	-3.1	7.4	20.1	26.4	3.4	31.2	·
Cc1nn(-c2ccccc2)c(Cl)c1C(=O)N1CCN(c2ncnc3c2cnn3-c2ccccc2)CC1	17.6	4.1	40.6*	23.8	2.5	23.0	32.0*
CCCC(C)NC(=O)c1sc2nc3n(c(=O)c2c1C)CCC3 (centres undefined)	7.6	-36.4	-2.6	1.8	-1.8	7.4	·
CC(=O)Nc1ccc(S(=O)(=O)N2CCN(S(=O)(=O)c3ccccc3)CC2)cc1	13.8	7.9	1.3	5.3	-0.4	5.1	·
COc1ccccc1N1CCN(C(=O)c2cc(-c3ccc(F)cc3)[nH]c2C)CC1	11.2	8.2	43.0*	14.5	-2.9	40.1	40.5*
Cc1ccc(N(C(=O)c2snc(C(N)=O)c2N)C(C(=O)NC2CCCC2)c2ccncc2)cc1 (centres undefined)	1.1	-7.9	2.1	-14.1	·	9.1	·
Cc1ccc2c(c1)C(O)(CC(=O)/C=C/C=C/c1ccccc1)C(=O)N2 (centres undefined)	6.1	26.3	40.4*	-4.0	1.4	29.6	28.4*
CC(C)c1ccc(NC(=O)CCCN2C(=S)NC(C)(C)CC2C)cc1 (centres undefined)	4.0	20.9	43.5*	14.6	-0.6	37.6	10.3
O=S(=O)(c1ccc2c(c1)CCCN2)N1CCCC2CCCCC21 (centres undefined)	2.0	27.0	46.8*	17.7	2.8	45.3	26.4
CC(C)(C)c1ccc(-c2nnc(SCC(=O)NC3CC3)o2)cc1	-3.4	·	15.4	8.7	0.6	30.0	·
Cc1nc2cc(C(=O)N3c4ccccc4CC3C)ccc2s1 (centres undefined)	-5.4	-0.3	43.0*	8.2	-4.8	31.4	8.7
